From PubChem BioAssay (NCI) come the findings set out here.

Some test systems named below: SR leukemia; RPMI-8226 leukemia; OVCAR-8 ovarian; OVCAR-4 ovarian; SK-OV-3 ovarian; IGROV1 ovarian; OVCAR-3 ovarian; HS 578T breast; NCI/ADR-RES ovarian; OVCAR-5 ovarian.
Experiment in all cases: NCI-60 one-dose screen, 48 h (100 = growth as untreated, 0 = no growth, -100 = all killed)
Common to all, as to settings: 10 µM unless noted

The structures appear in SMILES notation. About 83,000 compounds went through this panel and 20% of them were active in at least one assay; those are over-represented in the sample as a whole.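 48-hour exposure, single concentration, 96-well plates; percent growth endpoint where 0 means no net growth. Active: below 10.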 Unmarked numbers belong to inactive results. The source made the active and inactive calls.

For the compound `COc1ccc(CNCCCN2C(=O)c3ccc4c5c(ccc(c35)C2=O)C(=O)N(CCCNCCCCNCCCN)C4=O)c(OC)c1OC`, the growth in the experiment with SR leukemia is 6.04% (active); in the experiment with RPMI-8226 leukemia it was 39.7%; in the experiment on OVCAR-8 ovarian it was 4.39% (active); in the experiment with OVCAR-4 ovarian, -48.3% (active); in the experiment with SK-OV-3 ovarian it was 51.7%; in the experiment with IGROV1 ovarian, -4.4% (active). For the same compound, the growth in the experiment on OVCAR-3 ovarian is 3.29% (active); in the experiment on HS 578T breast it was 73.1%; in the experiment with NCI/ADR-RES ovarian, 60.7%.
On to `O=C(/C=C/c1cc(-c2ccc3c(c2)OCO3)n[nH]1)c1ccc2c(c1)OCO2`, for which the growth in the experiment with SR leukemia was 44.5%; with RPMI-8226 leukemia, 56.6%; in the experiment on OVCAR-8 ovarian it was 86.9%; in the experiment on OVCAR-4 ovarian, 71.3%; in the experiment with SK-OV-3 ovarian, 109%; in the experiment with IGROV1 ovarian, 91.6%. Also, the results for the growth in the experiment with OVCAR-3 ovarian, in the experiment with HS 578T breast and with NCI/ADR-RES ovarian were 90.7%, 95.2% and 102%, respectively.
Consider `O=C(/C=C/c1ccccc1)c1cccc(O)c1`, for which the growth was 6.27% (active) in the experiment with SR leukemia; -37.8% (active) in the experiment on RPMI-8226 leukemia; 86.5% with OVCAR-8 ovarian; 106% in the experiment on OVCAR-4 ovarian; 104% in the experiment with SK-OV-3 ovarian; 82% in the experiment on IGROV1 ovarian. Also, the figures for the growth with HS 578T breast and with NCI/ADR-RES ovarian were 110% and 103%, respectively.
With `COc1ccc(/C=C(\C#N)c2cc(OC)c3c(c2)OCO3)cc1`, the growth in the experiment with SR leukemia was 1.82% (active); with RPMI-8226 leukemia, 28.6%; in the experiment on OVCAR-8 ovarian it was 24.3%; in the experiment on OVCAR-4 ovarian it was 39%; in the experiment on SK-OV-3 ovarian it was 8.7% (active); with IGROV1 ovarian it was 16.3%. Further, the growth with OVCAR-3 ovarian is -42.7% (active); in the experiment on HS 578T breast, 28.5%; in the experiment with NCI/ADR-RES ovarian, 7.74% (active).
In the case of `S=C1CC(=S)NC(=S)N1`, the growth was 109% with SR leukemia; 122% with RPMI-8226 leukemia; 110% in the experiment with OVCAR-5 ovarian; 99% in the experiment on OVCAR-4 ovarian; 111% in the experiment with SK-OV-3 ovarian; 96.7% with IGROV1 ovarian. Besides, the growth was 116% with OVCAR-3 ovarian, 101% in the experiment with HS 578T breast and 105% in the experiment on NCI/ADR-RES ovarian.
With `COc1ccc(OC)c(/C=C2\Oc3cc(OCCCN4CCCC4)ccc3C2=O)c1`, the growth in the experiment on SR leukemia was -22.8% (active); in the experiment with RPMI-8226 leukemia, 77.7%; in the experiment on OVCAR-5 ovarian, 82.1%; with OVCAR-4 ovarian it was 86.7%; in the experiment with SK-OV-3 ovarian it was 110%; in the experiment on IGROV1 ovarian it was 84.2%. In addition, the growth is 91% in the experiment on OVCAR-3 ovarian, 80.8% in the experiment with HS 578T breast and 80.3% in the experiment on NCI/ADR-RES ovarian.
With `Cn1ccc(Nc2nccc(Oc3ccc(C(=O)Nc4cccc(F)c4)c(Cl)c3)n2)c1`, the growth with SR leukemia is 98.3%; with RPMI-8226 leukemia, 107%; in the experiment on OVCAR-8 ovarian it was 88.2%; with OVCAR-5 ovarian it was 87.9%; in the experiment with SK-OV-3 ovarian, 15.9%; in the experiment on IGROV1 ovarian, 62.4%. The growth in the experiment with OVCAR-3 ovarian was 55.6%; in the experiment with HS 578T breast, 96.9%; with NCI/ADR-RES ovarian it was 96.6%.
As for `COC(=O)C1CCCN1C(=O)[C@@H]1CCCN1C(=O)[C@H](Cc1c[nH]c2ccccc12)NC(=S)Nc1cc(C(F)(F)F)cc(C(F)(F)F)c1` (some centres not stated), the growth in the experiment on SR leukemia was 0.677% (active); with RPMI-8226 leukemia it was 36.6%; in the experiment with OVCAR-8 ovarian, 42.7%; in the experiment with OVCAR-4 ovarian, 61.1%; in the experiment on SK-OV-3 ovarian, 87.4%; in the experiment with IGROV1 ovarian, 47.1%. Further, the results for the growth in the experiment on OVCAR-3 ovarian, in the experiment with HS 578T breast and in the experiment with NCI/ADR-RES ovarian were 57.2%, 65.4% and 52.6%, respectively.
`CCc1ccc(-c2ccc(=O)n(-c3ccc(S(N)(=O)=O)cc3)n2)cc1`: the growth in the experiment with SR leukemia is -11.9% (active); with RPMI-8226 leukemia, -29.9% (active); with OVCAR-8 ovarian it was 51.2%; in the experiment on OVCAR-5 ovarian it was 91.6%; in the experiment with SK-OV-3 ovarian it was 49.5%; with IGROV1 ovarian, -5.72% (active). The growth is -56.8% (active) in the experiment on OVCAR-3 ovarian, 28.6% with HS 578T breast and 1% (active) in the experiment on NCI/ADR-RES ovarian.
Consider `Fc1ccccc1-c1nc(-c2nc3cc(Cl)c(Cl)cc3[nH]2)c2ccccn12`, for which the growth in the experiment with SR leukemia is 20.7%; with RPMI-8226 leukemia it was 74.7%; with OVCAR-8 ovarian, 68.4%; with OVCAR-4 ovarian, 1.61% (active); in the experiment on SK-OV-3 ovarian it was 83.7%; in the experiment with IGROV1 ovarian, 21.9%. Moreover, the growth in the experiment with OVCAR-3 ovarian is 70.5%; in the experiment with HS 578T breast, 44%; in the experiment with NCI/ADR-RES ovarian, 76%.
On to `COc1ccc2c(c1)NC1=C(C(=O)OC1)C2c1cc(OC)c2c(c1)OCO2` (configuration not stated), for which the growth in the experiment on SR leukemia is 2.24% (active); with RPMI-8226 leukemia, 25.1%; in the experiment with OVCAR-8 ovarian it was 20.7%; in the experiment on OVCAR-4 ovarian, 46%; with SK-OV-3 ovarian, 13%; in the experiment with IGROV1 ovarian, 24.4%. In addition, the growth in the experiment with OVCAR-3 ovarian was -44.9% (active); with HS 578T breast, 14%; with NCI/ADR-RES ovarian it was 1.91% (active).
Turning to `COc1ccc(CN2CCc3c(Sc4ccccc4)nc(N)nc3C2=O)c(OC)c1`, the growth was 43.3% in the experiment on SR leukemia; -6.07% (active) with RPMI-8226 leukemia; 44.8% in the experiment with OVCAR-8 ovarian; 82.3% with OVCAR-5 ovarian; 82.2% in the experiment with SK-OV-3 ovarian; 57.1% with OVCAR-3 ovarian. Besides, the growth is 74.3% with HS 578T breast and 49.7% with NCI/ADR-RES ovarian.
Take `COc1ccc(-c2nc3sc(-c4cc(OC)c(OC)c(OC)c4)nn3c2/C=C2/C(=O)Nc3ccc(F)cc32)cc1`: the growth in the experiment with SR leukemia was 18.6%; in the experiment on RPMI-8226 leukemia, 13.3%; with OVCAR-5 ovarian, 3.01% (active); in the experiment on OVCAR-4 ovarian, -32.4% (active); in the experiment on SK-OV-3 ovarian it was 6.67% (active); in the experiment with IGROV1 ovarian, -39.3% (active). Besides, the growth is -60.9% (active) in the experiment with OVCAR-3 ovarian, 30.3% in the experiment with HS 578T breast and 37.6% in the experiment on NCI/ADR-RES ovarian.
With `COc1cc(C2C3=C(COC3=O)Nc3cc4c(cc32)CCC4)cc2c1OCO2` (configuration not stated), the growth is 5.8% (active) in the experiment with SR leukemia; 23.2% in the experiment on RPMI-8226 leukemia; 24.5% in the experiment on OVCAR-8 ovarian; 43.5% in the experiment with OVCAR-4 ovarian; 17.4% in the experiment on SK-OV-3 ovarian; 23.2% with IGROV1 ovarian. Further, the results for the growth in the experiment with OVCAR-3 ovarian, in the experiment on HS 578T breast and in the experiment on NCI/ADR-RES ovarian were -47.9% (active), 28.4% and -16.6% (active), respectively.
Turning to `COc1cc(C2CC(c3ccc4c(c3)OCO4)=NN2C(C)=O)cc(OC)c1OC` (configuration not stated), the growth is 19.9% with SR leukemia; 39.2% in the experiment with RPMI-8226 leukemia; 42% with OVCAR-8 ovarian; 54.5% with OVCAR-4 ovarian; 10.6% in the experiment with SK-OV-3 ovarian; -5.71% (active) in the experiment with OVCAR-3 ovarian. Also, the growth in the experiment on HS 578T breast was -7.69% (active); in the experiment on NCI/ADR-RES ovarian, 4% (active).
